A selection: hits, their analogues and other compounds. The true share with any hit is near 6.9%.
Beta cell apopt: inhibitors of cytokine-induced beta cell apoptosis, primary screen, luminescence. INS-1E cytokine-induced death, ATP luminescence, 48 h; percent of positive-control rescue, neutral wells zero. protection from apoptosis, % (concentration not given with the values). 0.8% of 300,000 active. AID 435005, 2010;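 active = Every replicate reaches about 75%, or at least half do and their mean reaches it too, limit read from the data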;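 also: 0% = cytokine-treated negative control wells and 100% = positive control rescue; higher means more ATP so stronger rescue from cytokine killing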
SKKanGAS inh: S. pyogenes SKKanGAS growth inhibitors in kanamycin, primary screen, streptokinase expression inhibitor project, SKKanGAS strain, BacTiter-Glo luminescence. 6 h. inhibition, % at 7.5 µM. 1.3% of 300,000 active. AID 1662, 2009;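 active = mean replicate score, as percent of positive control median, at least 50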;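 also: strain carries kanamycin resistance gene driven by streptokinase promoter and grows in 40 µg/ml kanamycin; loss of luminescence reflects streptokinase promoter inhibition or plain growth inhibition; 0% = median of DMSO wells and 100% = positive control at its reference dose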
CSC inhib: cancer stem cell viability inhibitors, primary screen, luminescence | cancer stem cell-like cells viability | inhibition, % at 7.5 µM | 1.1% of 300,000 active | AID 2717, 2010; in the data active = inhibition above about 75%; tested in HMLE shEcad cells
Mdm2-MdmX inh: inhibitors of human Mdm2-MdmX association, primary screen, cell-based, luminescence, split luciferase, SaOS-2, uHTS; inhibition, % at 8 µM; Protein Mdm4 (Homo sapiens) + E3 ubiquitin-protein ligase Mdm2 (Homo sapiens), …; 3% of 330,000 active; SaOS-2 split-luciferase Mdm2/MdmX complementation;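 active = inhibition of at least 50% at 8 µM in the primary screen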
MPTP inh: mitochondrial permeability transition pore inhibitors, primary screen, biochemical, isolated mouse mitochondria, absorbance | Ca2+ swelling absorbance, 30 min | inhibition, % at 10 µM | 1.4% of 360,000 active | AID 602449, 2012;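 active = inhibition of 50% or more, scaled per plate between neutral and stimulator controls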;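 also: 0% = DMSO wells given calcium and 100% = 1 mM EGTA wells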
GRIN3A LBD mod: binders of NR3A ligand-binding domain, primary screen, biophysical, differential scanning fluorimetry, uHTS; 2.5% of 340,000 active; NR3A LBD differential scanning fluorimetry, Tm shift; 0% = protein alone, 100% = glycine-bound protein; Tm shift relative to glycine control, % at 25 µM; AID 1259313, 2017;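 active = melting temperature shift of at least 10% of the positive control shift, at one fixed dose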
An asterisk follows results filed as active; ? = inconclusive; · = not tested or not shown.

SMILES	Beta cell apopt	SKKanGAS inh	CSC inhib	Mdm2-MdmX inh	MPTP inh	GRIN3A LBD mod
O=C(O)c1cc(NC(=O)c2ccc3c(c2)C(=O)N(Cc2ccccc2)C3=O)cc(C(=O)O)c1	-2	-2	-4	-14	2	14*
CC(C)(Oc1ccc(Cl)cc1)C(=O)OCC(=O)NCCc1ccccc1	-7	27	-35	20	1	-1
COc1cnc(-c2ccccn2)nc1Sc1cccc(Cl)c1	40	67*	0	39	0	-2
O=C(N/N=C/c1cccs1)c1cccc(S(=O)(=O)Nc2ccc(Cl)cc2)c1	0	-4	-4	31	10	28*
CCOc1ccccc1NC(=O)CCSc1nc2n[nH]c(C)c2c(=N)n1-c1ccccc1Cl	9	-1	13	28	6	-3
Cc1cccc2c1-c1sc(C(=O)Nc3cccnc3)cc1CO2	0	4	-5	17	0	18*
Nc1cc(=O)[nH]c(SCC(=O)c2ccc(F)cc2)n1	-2	4	2	18	0	0
CC(C)(CN1CCN(C(c2ccccc2)c2ccccc2)CC1)NS(=O)(=O)c1ccccc1	15	-1	98*	6	2	-1
O=c1c(Cc2ccc(Cl)cc2Cl)c(O)ccn1Cc1ccc(Cl)cc1	2	42	27	-23	15	22*
COC(=O)c1cc(=O)n(Cc2cccs2)c(=Nc2ccccc2)s1	-1	23	?	43	1	2
C/C(=N\NC(=S)NCCc1ccccc1)c1ccc(Cl)cc1Cl	4	91*	57	11	1	-2
CCN([C@H](CO)CC(C)C)S(=O)(=O)c1ccccc1	·	·	·	15	0	-5
Cc1ccc(/C=C/C(=O)NCCc2ccccc2)o1	-9	-7	75*	-41	0	0
COc1ccc(Cc2c(-c3cccc(Cl)c3)nc3c(C)cc(Br)cn23)c(C)c1	·	·	·	·	0	·
CN(Cc1c(F)cccc1Cl)C(=O)c1ccc(NS(=O)(=O)c2ccc3[nH]c(=O)[nH]c3c2)cc1	-5	9	17	-13	0	-3
O=C(CNC1CCCCCC1)Nc1ccccc1N1CCOCC1	2	5	6	19	-1	-1
O=C(Nc1ccnn1C1CCN(C2CCCC2)CC1)c1ccccc1	5	-14	8	11	0	2
Cc1ccccc1NCC(=O)N/N=C\C=C\c1cccc([N+](=O)[O-])c1	1	-12	16	3	2	15*
C=C(C(=O)c1ccccc1)C(C)C(=C)C(=O)c1ccccc1	117*	4	82*	·	-1	0
Cc1cccc(NC(=O)CSc2nsc(SCC(=O)Nc3cccc(C)c3)c2C#N)c1	-9	2	-14	-4	36	14*
NS(=O)(=O)c1ccc(Nc2ccc3cc(S(=O)(=O)N4CCCCC4)ccc3n2)cc1	5	5	7	8	-1	37*
COc1ccc(C/C(N)=N/OC(=O)c2cccc([N+](=O)[O-])c2)cc1	0	2	4	9	0	14*
CCC(CNc1cc(OC)cc2cccnc12)NC1CCCCC1 (configuration not stated)	101*	7	27	·	1	-1
O=C(N[C@@H]1C/C=C\C[C@@H](CC(=O)N(CCO)Cc2ccccc2)C(=O)NCCOC1=O)OCC1c2ccccc2-c2ccccc21	18	·	·	9	-1	-3
Cc1cc(C)n(-c2nc(NC(C)(C)C)nc(NC(C)(C)C)n2)n1	?	111*	-4	32	-5	-3
SMILES	Beta cell apopt	SKKanGAS inh	CSC inhib	Mdm2-MdmX inh	MPTP inh	GRIN3A LBD mod
CC(=O)Nc1ccc(S(=O)(=O)NCCSc2ccccn2)cc1	·	-5	3	-3	-1	1
CN(CC(=O)NCc1ccc(F)cc1)Cc1ccc(Br)cc1	-6	-3	1	-12	2	-1
Cc1ccc(C[n+]2cccc(-c3ccccc3)c2)c(C)c1	97*	-9	22	4	2	1
O=C(CN1C(=O)c2ccccc2C1=O)Nc1cccc2cccnc12	·	-5	-1	25	1	-1
O=C(CN(C(=O)c1csnn1)c1cccc2c1CCCC2)NCc1ccccc1	0	-3	-8	15	-2	0
Clc1ccc(-c2nc3ccc(Br)cn3c2Cc2ccsc2)cc1	·	·	·	·	-1	·
Cc1cc(NC(=O)c2ccccc2F)n(-c2nc3ccccc3[nH]2)n1	28	?	19	31	2	-4
Cc1ccc(OCC(=O)Oc2ccc(C)c(C)c2)cc1	-3	2	-9	17	0	0
O=C(N/N=C/c1[nH]c2ccccc2c1Cl)c1cccc(Br)c1	1	-5	14	46	15	12*
COc1cc(OC)cc(C(=O)Nc2ccccc2C(=O)NCc2cccnc2)c1	-3	1	·	-11	0	1
CCOc1ccc(/C=N/NC(=O)c2cc3ccccc3cc2OC)cc1	5	0	32	28	-2	24*
Cc1cccc(C)c1NC(=O)c1ccc([N+](=O)[O-])s1	10	2	16	-7	2	-1
COC(=O)c1ccc(NC(=S)NCCc2ccc(OC)cc2)cc1	1	0	-2	11	8	10
O=C(Nc1ccccc1)c1cc2ccc3ccccc3c2s1	0	-3	1	-45	48	33*
Nc1cc(-c2ccc(Br)cc2)[nH]n1	-9	37	3	11	-1	12*
COc1ccc(Cl)cc1Nc1nc(-c2cccnc2)cs1	-4	5	41	4	0	24*
CCOC(=O)c1c(C)[nH]c(C(C)=NNC(=O)c2cccs2)c1C	1	·	-5	-94	0	2
O=[N+]([O-])c1cccnc1N1CCN(Cc2ccc3c(c2)OCO3)CC1	0	-3	-5	-7	1	-1
O=C(NCC1CCCO1)C1CCN(C(=O)c2ccc(Br)cc2)CC1 (configuration not stated)	1	5	0	7	0	14*
O=S(=O)(NN=Cc1ccc(O)cc1O)c1cc(Cl)c(Cl)cc1Cl	·	·	·	·	2	22*
O=C(N/N=C/c1ccccc1O)c1ccc2c(c1)OCO2	95*	105*	30	13	0	·

Assay outcomes: PubChem, several laboratories
